Tested on: RARb homodimer (NR concentration 270 nM)
Test: PBM binding z-score (relative to random genomic background probes); higher = stronger binding; sequences stand for … in GC…GCGATTGACAGCGTAGAATGAAGG
Outline: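 Regression normalization was applied to scanned fluorescence from custom Agilent 4×180K protein-binding microarrays. Before scanning, arrays were incubated 1 h with ligand-free nuclear receptor dimers, and binding was detected with antibodies against each partner (one per run). Binding z-scores use the random background probes as reference.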

Row | Sequence | PBM binding z-score
1 | CCTAGTTGGTCAAGGTCACGCACGCTATAGGTAC | 4.81
2 | GATACAGGGTCATCTAGAGGCCAGAGTATGGAAA | 3.71
3 | AGTCAAAGTTCACTAGGTTACGTAAGATTCAGCT | 4.27
4 | CCAGACAGGTGAAAGGTAACTCACTCTGGTACGC | 0.88
5 | ATCTCTAGGTGAAAGTTCAGTGAATCCCGAGGAT | 2.67
6 | CAAACTAGGTCAAGGTCAAATTCGGTTTGTGCCA | 5.19
7 | CAAACTAGGTCACGAAAGGTCAAAATCGAATGAC | 5.7
8 | CCTACTGGGCCAAGGTCATTGACCAGTCAAAGCA | 3.43
9 | TTAACAAGGTGAAAGGTCGTTGATGCACGCCTTG | 2.51
10 | CCTGCTCGGTCAATGGTCAGCTAAAGCAGCTCGC | 1.62
11 | CGTCAAAGTTCAAGGTAATGTAACAGAAAGCAGC | 4.04
12 | CAAACTAGGTCAAAGGTCAAAGACGAGCCAACCA | 5.19
13 | CCTACTGGGCCATTGAGAGGTCATTGATCATATG | 3.78
14 | CCTGCTAGTTCATGGTCAGCTAATCTACAGTATG | 0.96
15 | TCTAGTTCGTCACGGAGGTCACACACGACGGGTA | 4.28
16 | AGAATGAGGTTAGCAAAGATCAGGGAAACGCTTG | 0.446
17 | TAGCCTAGGTCATTCAGGGGCTAGTATAGAAAGC | 2.84
18 | ACTCGGAGGACAAAGGTAAGAGCTACGCCAGTGA | 0.319
19 | TCATATAGGTAATCAGGTGAAAGTCCGTAAGTTA | 0.773
20 | CCTACTGGGCCAAAGGTCATTGACTCCAATGCTC | 4.46

Row | Sequence | PBM binding z-score
21 | AAATGTAGGTTAAGGGTCATTCAGGTTGGTTCGC | 3.78
22 | GGAACTAGGGCAAAGTTGATAGCATCTGTCGACG | 0.866
23 | CAAACTAGGTCAAGGGGTCAAAGTCCGCTTCCCG | 5.65
24 | ATCGAAAGGTCGTGAGGTGAGTACACAGAAAGGC | 3.12
25 | CGAACTAGTTCAAGGACAGTGAATCTCCGCACGC | 0.95
26 | CCTGCTAGTTCAATGGTCAGCTAAAGCAGCTCGC | 1.18
27 | ATATGTAGGTTAGCGGGGGTCATTCAGACTAGGC | 4.17
28 | CGTCCAAGGTCAGCAGGTGAGTGAAAGCGACGTG | 3.84
29 | TAGCCTCGGTCATTGGGCCAGTATAGTACGCATC | 1.53
30 | GCTAGTTGGTCAGTAAATGGTCACACACCGGTCG | 1.28
31 | AGACAAAGTTCAGGACGAGGTAACGTAAAGCACG | 3.04
32 | CGCACTAGGTCATTGACAGGACAGTGAATAGTAA | 2.68
33 | ATGGAAAGGTCGTGAGGTGAGTATACAGAAAGGC | 3.62
34 | ATATCTAGGTAAAAGTTCAGTGAATCCCGAGGAT | 2.58
35 | CCTACTGGGCCGAGGTCATTGATCAGTCAAAGCA | 3.3
36 | TTACCAAAGTGAAAGGTCGTTGATGCACGCCTTG | 1.87
37 | CCTAGTAGGTTATGGGGCATTCAGGCAACGGTGA | 0.8
38 | AGTCAAAGTTCATCTGGGTAACGTAAGATATGCT | 4.07
39 | TCTTGTAGATCAAAGGTCAAGAAAGCCGAAGCCT | 4.47
